Drawing on PubChem BioAssay (NCI), this text covers growth for 19 compounds.

Some test systems named below: HT29 colon; SNB-75 CNS; SNB-19 CNS; PC-3 prostate; SK-MEL-5 melanoma; UACC-62 melanoma; LOX IMVI melanoma; SK-MEL-28 melanoma; U251 CNS.
Common to all, as to test: NCI-60 one-dose screen, 48 h (100 = growth as untreated, 0 = no growth, -100 = all killed)
Holding throughout (conditions): 10 µM unless noted

Molecules are shown by their SMILES. The panel holds about 83,000 compounds, 20% with a hit somewhere; the sample as a whole holds those more often.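 Negative percent growth values reflect cell death: -40 means 40% of the cells present at the start died, and -100 means all died.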 Unmarked numbers belong to inactive results. Activity calls are given as the source filed them. The calls were made as follows: active = growth percent below 10; inactive = the rest.

In the case of `Oc1nc(NCc2ccccc2)sc1/C=C1\C=Nc2ncccc21`, the growth in the assay with HT29 colon is 57.9%; in the assay on SNB-75 CNS it was 37.3%; with SNB-19 CNS, 63.3%; in the assay on PC-3 prostate, 71.3%; in the assay with SK-MEL-5 melanoma it was 70%; with UACC-62 melanoma, 69.7%. Further, the growth in the assay with LOX IMVI melanoma is 52.1%; in the assay on SK-MEL-28 melanoma it was 69.2%.
Regarding `COC(=O)/C=C1/SC(=NCc2ccccc2)N(CCc2c[nH]c3ccccc23)C1=O`, the growth with HT29 colon is 68.1%; with SNB-75 CNS, 104%; with SNB-19 CNS, 87.2%; in the assay on U251 CNS, 78.5%; in the assay with PC-3 prostate, 72.9%; in the assay with SK-MEL-5 melanoma, 87.6%. Further, the growth with UACC-62 melanoma is 71.7%; in the assay with LOX IMVI melanoma it was 70.6%; in the assay with SK-MEL-28 melanoma, 86.5%.
As for `CC/C(=C(/c1ccc(O)cc1)c1ccc(OCCN2CCCCC2)cc1)c1ccc(OC)cc1`, the growth was 4.3% (active) with HT29 colon; 74.1% in the assay on SNB-75 CNS; 94.7% in the assay with SNB-19 CNS; 79.4% in the assay on PC-3 prostate; 112% with UACC-62 melanoma; -40% (active) in the assay with LOX IMVI melanoma. In addition, the growth in the assay on SK-MEL-28 melanoma was 60.3%.
For `COc1cc(N2C(=O)[C@H](Cl)C2c2ccc(SC)cc2)cc(OC)c1OC` (stereo not given in full), the growth is 1.22% (active) in the assay with HT29 colon; 73.9% with SNB-75 CNS; 30.5% with SNB-19 CNS; 7.72% (active) in the assay on U251 CNS; 22.1% in the assay with PC-3 prostate; -34.3% (active) in the assay on SK-MEL-5 melanoma. Besides, the results for the growth with UACC-62 melanoma, in the assay with LOX IMVI melanoma and with SK-MEL-28 melanoma were 29.5%, 20.3% and 65.7%, respectively.
As for `COc1nc(/C=C\Nc2ccc3c(c2)OCCOCCOCCOCCO3)nc(OC)n1`, the growth was 99.5% in the assay on HT29 colon; 72.3% with SNB-75 CNS; 103% in the assay on SNB-19 CNS; 99.4% in the assay with PC-3 prostate; 97.5% in the assay with SK-MEL-5 melanoma; 93.3% in the assay on UACC-62 melanoma. In addition, the growth in the assay on LOX IMVI melanoma is 92.1%; with SK-MEL-28 melanoma, 104%.
For the compound `N=C(N)c1ccc(-c2ccc(-c3ccccc3)o2)o1`, the growth was 4.83% (active) in the assay on HT29 colon; 32.8% with SNB-75 CNS; 38.3% in the assay with SNB-19 CNS; 30.4% with PC-3 prostate; 30.5% in the assay on SK-MEL-5 melanoma; 61.9% in the assay with UACC-62 melanoma. In addition, the growth was 14.3% in the assay with LOX IMVI melanoma and 69.1% in the assay on SK-MEL-28 melanoma.
Consider `COc1cccc(-c2cn3nc(-c4cn(C)c5ccccc45)sc3n2)c1`, for which the growth was 91.1% in the assay on HT29 colon; 83.1% in the assay with SNB-75 CNS; 91.7% with SNB-19 CNS; 97.7% in the assay on U251 CNS; 94.7% in the assay on PC-3 prostate; 84.2% in the assay on SK-MEL-5 melanoma. For the same compound, the growth was 77.9% with UACC-62 melanoma, 97.6% with LOX IMVI melanoma and 95.1% in the assay with SK-MEL-28 melanoma.
As for `c1ccc(Nc2nc3c(s2)CCc2c[nH]cc2-3)nc1`, the growth in the assay on HT29 colon is 100%; with SNB-75 CNS it was 88.7%; in the assay with SNB-19 CNS it was 100%; in the assay with U251 CNS, 89.6%; in the assay on PC-3 prostate, 70.4%; in the assay with SK-MEL-5 melanoma it was 83.5%. Moreover, the growth was 92.1% in the assay with UACC-62 melanoma, 82.7% in the assay with LOX IMVI melanoma and 110% in the assay on SK-MEL-28 melanoma.
Regarding `C#CCOc1cccc(Nc2ncnc3c2ncn3C2CCN(C(=O)CCl)C2)c1` (stereo not given), the growth is -68.4% (active) in the assay on HT29 colon; -3.65% (active) in the assay with SNB-75 CNS; 13.7% in the assay on SNB-19 CNS; -92% (active) in the assay on U251 CNS; -14.2% (active) in the assay on PC-3 prostate; -85.7% (active) in the assay on SK-MEL-5 melanoma. Also, the figures for the growth in the assay with UACC-62 melanoma, in the assay on LOX IMVI melanoma and in the assay with SK-MEL-28 melanoma were -66% (active), -86.5% (active) and -43.9% (active), respectively.
On to `CNC(=O)c1cc(Oc2ccc3c(c2)sc2nc(-c4ccc(Cl)c(C(F)(F)F)c4)cn23)ccn1`, for which the growth was 56% with HT29 colon; 81.4% in the assay on SNB-75 CNS; 77.2% with SNB-19 CNS; 71.9% in the assay with U251 CNS; 45.3% in the assay on PC-3 prostate; 18.8% in the assay with SK-MEL-5 melanoma. Further, the growth was 60.6% in the assay on UACC-62 melanoma, 50% with LOX IMVI melanoma and 80.1% with SK-MEL-28 melanoma.
With `COc1cc(/C=N/NC(=O)c2ccc(-n3cc(-c4ccccc4)nn3)cc2)cc(OC)c1OC`, the growth is 47.8% in the assay on HT29 colon; 71.6% in the assay with SNB-75 CNS; 58.9% in the assay with SNB-19 CNS; 48.4% with U251 CNS; 47.5% in the assay with PC-3 prostate; 57.2% with SK-MEL-5 melanoma. For the same compound, the growth in the assay on UACC-62 melanoma was 9.86% (active); in the assay with LOX IMVI melanoma it was 36.3%; with SK-MEL-28 melanoma it was 53.3%.
As to `CCOc1ncc([N+](=O)[O-])c(OCC)n1`, the growth is 121% with HT29 colon; 97% in the assay with SNB-75 CNS; 104% with SNB-19 CNS; 109% with U251 CNS; 88.1% in the assay with PC-3 prostate; 99.9% with SK-MEL-5 melanoma. The growth in the assay with UACC-62 melanoma was 95.9%; in the assay on LOX IMVI melanoma it was 101%; in the assay on SK-MEL-28 melanoma, 105%.
With `O=C(N/N=C/c1ccc(Cl)cc1)c1ccc(NC(=O)c2ccccn2)cc1`, the growth in the assay with HT29 colon was 71.8%; in the assay on SNB-75 CNS, -16% (active); with SNB-19 CNS it was 64.9%; in the assay on U251 CNS, 18.3%; in the assay on PC-3 prostate it was 79.8%; in the assay with UACC-62 melanoma it was 62%. The growth was 54% in the assay with LOX IMVI melanoma and 52.1% in the assay on SK-MEL-28 melanoma.
Take `O=C(CCCCCCCC(=O)N1CCCCC1)N1CCCCC1`: the growth with HT29 colon was 106%; with SNB-75 CNS it was 78.8%; with SNB-19 CNS, 105%; with U251 CNS, 102%; in the assay with PC-3 prostate it was 95.3%; in the assay on SK-MEL-5 melanoma, 97.1%. Moreover, the values for the growth in the assay on UACC-62 melanoma, in the assay on LOX IMVI melanoma and in the assay with SK-MEL-28 melanoma were 91%, 88.1% and 102%, respectively.
On to `O=C1/C(=C/c2c[nH]c(=O)[nH]c2=O)SC(=S)N1Cc1ccccc1`, for which the growth in the assay with HT29 colon was 101%; with SNB-75 CNS, 80.1%; with SNB-19 CNS, 95.2%; in the assay with U251 CNS it was 97.7%; with PC-3 prostate it was 98.9%; in the assay on SK-MEL-5 melanoma, 100%. Also, the growth in the assay with UACC-62 melanoma was 91.5%; in the assay on LOX IMVI melanoma, 99.8%; in the assay on SK-MEL-28 melanoma, 103%.
As to `COc1ccc2c(O)c(/C=C3\N=Nc4ncccc43)oc2c1C[C@@H]1CCNC[C@H]1F`, the growth in the assay with HT29 colon was 5.21% (active); in the assay with SNB-75 CNS, -57.3% (active); with SNB-19 CNS it was 1.93% (active); in the assay with U251 CNS it was -84.7% (active); in the assay on PC-3 prostate, -29.1% (active); in the assay with SK-MEL-5 melanoma, 5.56% (active). The growth is -33.2% (active) in the assay with UACC-62 melanoma, -93% (active) in the assay on LOX IMVI melanoma and 5.44% (active) in the assay on SK-MEL-28 melanoma.
In the case of `CCCCCCCCCCOC(=O)c1nn(C(C)=O)c2cc(C)c(C)cc12`, the growth in the assay with HT29 colon is 92.1%; in the assay on SNB-75 CNS, 115%; in the assay on SNB-19 CNS it was 105%; in the assay with U251 CNS, 93.3%; in the assay on PC-3 prostate, 73.7%; with SK-MEL-5 melanoma it was 99.5%. Moreover, the growth with UACC-62 melanoma was 93.3%; in the assay with LOX IMVI melanoma, 87.9%; in the assay on SK-MEL-28 melanoma, 109%.
As for `CC(=O)c1ccc(-n2cc(CN3CCN(c4cc5c(cc4F)c(=O)c(C(=O)O)cn5C4CC4)CC3)nn2)cc1`, the growth with HT29 colon was 90.8%; with SNB-75 CNS, 92.7%; in the assay on SNB-19 CNS, 98.2%; in the assay with U251 CNS, 98.4%; in the assay on PC-3 prostate it was 83.9%; in the assay on SK-MEL-5 melanoma it was 84.3%. In addition, the growth with UACC-62 melanoma was 90.5%; with LOX IMVI melanoma, 55.4%; with SK-MEL-28 melanoma, 99.3%.
For the compound `Cc1ccccc1N1CCN(C(=S)c2ccccc2)CC1`, the growth in the assay with HT29 colon was 96.2%; with SNB-75 CNS it was 84.7%; in the assay with SNB-19 CNS it was 98.8%; with U251 CNS it was 93.4%; with PC-3 prostate, 101%; with SK-MEL-5 melanoma it was 96.8%. Also, the growth is 82.9% in the assay on UACC-62 melanoma, 92.3% in the assay with LOX IMVI melanoma and 109% in the assay with SK-MEL-28 melanoma.
